Source: PubChem
TDP1 cell CPT: DT40-hTDP1 cell growth loss with CPT; chicken DT40 Tdp1-/-;hTDP1 cells + 20 nM CPT, ATP luminescence, 48 h; Potency, µM (titrated, usually from 46.2 µM), for inactives: top-dose activity change, negative = growth inhibition, hits mostly inhibitors; 420,000 tested, 12% active; note: potency is the fitted concentration of half-maximal effect; nearly all actives have a fitted effect of over 55% in size
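Cell growth measured by CellTiter-Glo luminescence after a minimum 48 h, 37 C compound exposure with 20 nM CPT in Tdp1-knockout DT40 cells stably expressing hTDP1, seeded 400/well; qHTS titration format.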
TDP1 cell noCPT: qHTS for Inhibitors of human tyrosyl-DNA phosphodiesterase 1 (TDP1): qHTS in cells in absence of CPT; AID 686978, 2013; 420,000 tested, 15% active; Potency, µM (doses to about 46.2 µM), for inactives: at the highest dose activity change, negative = growth inhibition, hits mostly inhibitors; DT40 Tdp1-/- hTDP1 cells, no CPT, ATP luminescence, 48 h; note: potency is the fitted concentration of half-maximal effect; nearly all actives have a fitted effect of over 55% in size
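Readout: luminescence from CellTiter-Glo after 30 min in the dark at RT. Cells: DT40 Tdp1-/- with stable hTDP1, 400/well. Exposure: compounds alone, ≥48 hr, 37 °C.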
HT1080 IDH1KD tx: toxicity to HT-1080 IDH1 knockdown cells (counter line) | HT-1080 IDH1 knockdown viability, ATP luminescence, 48 h | Potency, µM (doses to about 46.1 µM), without a hit: top-dose activity, negative = toxicity, hits mostly cytotoxic | 360,000 tested, 2% active | AID 686971;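 note: potency is the fitted concentration of half-maximal effect; 0% = DMSO wells and -100% = cell-free medium wells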
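CellTiter-Glo luminescence after 48 h compound exposure at 37 degrees C of IDH1-knockdown HT-1080 cells in 5% FBS RPMI. %Activity scaled between DMSO wells and cell-free media wells, with curves fitted and assigned curve classes.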
HT1080-NT tox: kills 2HG-producing HT-1080-NT fibrosarcoma cells | HT-1080-NT fibrosarcoma viability, CellTiter-Glo ATP luminescence, 48 h | Potency, µM (highest dose often 46.1 µM), for inactives: top-dose activity, negative = less viability, usual class: cytotoxic | 360,000 tested, 1.6% active | AID 686970;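 note: NT is the 2HG producing partner of a matched IDH1 knockdown line; potency is the fitted concentration of half-maximal effect; 0% = DMSO-treated cells and -100% = media-only wells without cells; nearly all actives have a fitted effect of over 55% in size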
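Viability by CellTiter-Glo luminescence after 48 h compound exposure at 37C of HT-1080-NT cells (750/well, RPMI, 5% FBS). % activity scaled between DMSO wells and medium-only wells, then curve-fitted and categorized by curve class.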
IL1B secr inh: inhibitors of inflammasome signaling (IL-1 beta secretion); THP-1 LPS/ATP IL-1B secretion, AlphaLISA, 16 h; hits give low values; activity change, % at 57.5 µM; 360,000 tested, 4.7% active; AID 743279; in the data active = activity change below about -50%; inconclusive = mostly about -30% to -49%
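THP-1 cells pretreated 1 hr with compounds (up to 57.5 uM final), then stimulated with LPS (250 ng/mL final) plus ATP (1.25 mM final); secreted IL-1B measured by AlphaLISA after 16 hr, decreased signal indicating inhibition.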
Starred values were filed as active, the others as inactive; ? = inconclusive; . = no result shown; [ ] = remark or other dose. Sampled rows, rich in hits. Any-hit rate of the full collection: about 19%. Unless noted, calls come from the whole dose curve; as a rule, active = well fitted curve in the direction sought with a large enough effect; inconclusive = small, poorly fitted or top-dose-only effect, or another doubt; inactive = no such curve, though single readings can be large; an effect the other way counts as inactive or inconclusive. Unless noted, % is set by controls: 0 for no effect and ±100 for the full control effect.

SMILES	TDP1 cell CPT	TDP1 cell noCPT	HT1080 IDH1KD tx	HT1080-NT tox	IL1B secr inh
C/C(=N/NC(=O)c1cc(-c2ccc(Cl)s2)[nH]n1)c1ccco1	-17.9%	?	-18.9%	-14.6%	.
O=C(COC(=O)Cn1cnc2ccccc2c1=O)Nc1cc(Cl)ccc1[N+](=O)[O-]	-25.7%	3.6%	2.6%	1.0%	-13.8
CCc1ccc(CNC(=O)c2c3c(nc4ccccc24)C(=O)N(C2CCCCC2)C3)cc1	?	16.4µM*	.	.	.
CN(C)S(=O)(=O)c1ccc(N2CCCC2)c(C(=O)Nc2nc3ccccc3s2)c1	?	?	?	-25.3%	?
O=c1c(CCc2ccccc2)nc2cnc(N3CCOCC3)nc2n1CCc1ccccc1	3.5%	27.0%	.	.	.
OCc1ccccc1OCCCOc1cccc2cccnc12	-1.2%	-10.1%	6.1%	-11.4%	-18.3
O=C(NCCCNC(=O)c1ccccn1)c1ccc(F)cc1	-21.0%	-2.3%	0.3%	0.0%	7.5
Oc1ccc(/C=N/n2c(COc3ccccc3)n[nH]c2=S)c(O)c1	-17.7%	12.5%	-11.4%	-0.9%	8.6
COc1ccccc1NC(=O)CCNS(=O)(=O)c1ccc2c(c1)CCN2C(C)=O	-4.3%	20.8%	18.5%	2.1%	4.3
O=C(C[C@@H]1C/C=C\C[C@H](Cc2ccc(F)cc2)C(=O)OCCNC1=O)N[C@H](CO)Cc1ccccc1	?	16.4µM*	7.1%	8.6%	18.5
O=C(/C=C/c1ccc(F)cc1)NC(=S)NNC(=O)[C@H]1C[C@@H]1c1ccccc1	?	23.1µM*	-19.5%	-19.7%	18.3
COc1ccc2[nH]c(C(=O)Nc3ccc4c(c3)OCO4)cc2c1	-18.5%	-8.7%	?	-16.3%	-22.1
COc1ccc2c(c1)CCC1C2CCC2(C)C(O)C(=O)CC12 (configuration not stated)	-18.8%	?	-12.7%	-3.9%	-2.9
CCOC(=O)N1CCC(N(CCCOC)C(=O)Nc2ccc(CC)cc2)CC1	18.4µM*	13µM*	13.2%[9.24 µM]	-15.0%	7.1
O=S(=O)(Nc1nc2ccccc2nc1N1CCc2ccccc2C1)c1ccc(Cl)cc1	?	?	-16.5%	-3.0%	-8.6
CCOC1=C2[C@@H](CN(S(=O)(=O)c3ccc(C)cc3)[C@H]2c2ccccc2Cl)[C@H]2C(=O)N(Cc3ccccc3)C(=O)[C@H]2C1	18.4µM*	14.6µM*	2.5%	-1.8%	-15.2
CC(=O)SC(C[N+](=O)[O-])c1cn(C(C)=O)c2ccccc12 (configuration not stated)	4.61µM*	2.91µM*	?	-1.8%	-81.8*
COc1cc(CNc2ncnc3c2ncn3[C@H]2CN(Cc3cccc(C(F)(F)F)c3)C[C@@H](CO)O2)cc(OC)c1OC	18.4µM*	16.4µM*	-9.1%	?	5.3
Cc1ccc(C(=O)N(Cc2cc3ccc(F)cc3nc2N2CCC(O)CC2)CC2CCCO2)cc1 (configuration not stated)	2.1%[9.04 µM]	-5.4%	.	.	.
O=C(Nc1nc(-c2ccc(S(=O)(=O)N3CCCC3)cc2)cs1)C1COc2ccccc2O1 (configuration not stated)	9.2µM*	7.31µM*	1.8%	0.6%	-28.8
Cc1cc(Nc2ccccc2F)n2ncnc2n1	1.4%	-0.7%	-6.0%	8.4%	9.0
CN1[C@@H]2CC[C@H]1CC(NC(=O)n1c(=O)[nH]c3ccccc31)C2 (some centres not stated)	0.8%	-3.8%	.	.	.
CN(C)c1ccc(-c2csc(C(O)(c3ccccc3)C(F)(F)F)n2)cc1 (configuration not stated)	10.3µM*	7.31µM*	?	?	-12.1
Cc1ccc(CNC(=O)c2cc(C3CC3)nc3c2cnn3C(C)C)cc1	?	18.4µM*	-10.5%	3.7%	-29.6
CCCC(=O)NC(c1ccco1)c1cc([N+](=O)[O-])c2cccnc2c1O (configuration not stated)	-7.0%	-22.5%	-22.4%	-8.5%	90.3
SMILES	TDP1 cell CPT	TDP1 cell noCPT	HT1080 IDH1KD tx	HT1080-NT tox	IL1B secr inh
CN(C)c1ccc(/C=N/NC(=O)C(=O)/C=C2\NC3(CCCC3)Cc3ccccc32)cc1	25.9µM*	20.6µM*	-16.4%	-4.5%	-14.1
CC1CCN(c2nc(-c3ccccc3O)nc3ccccc23)CC1	?	?	-11.2%	-12.3%	25.4
CCN(CC)CCNC(=O)CCCNC(=O)Cn1cnc2sc(C)c(C)c2c1=O	-1.6%	-4.6%	10.2%	5.2%	5.2
N#Cc1cccc(NC(=O)c2cc(C3CCCCN3C(=O)C3CC3)on2)c1 (configuration not stated)	25.9µM*	?	-2.7%	2.3%	0.0
COc1ccccc1-c1ccnc(-n2ncc(C(=O)NCc3cccnc3)c2C)n1	26.5%[9.04 µM]	-14.0%	.	.	.
Nc1nc(-c2ccc(C(=O)O)cc2)cs1	13.8%	-6.8%	1.3%	6.8%	11.3
COc1cccc(Cc2nc3ccccc3nc2SCC(=O)N2CCCCC2C)c1 (configuration not stated)	?	5.17µM*	.	.	.
Cc1ccc(NC(=O)c2cc(-c3ccco3)on2)cc1	14.6µM*	?	-7.8%	-3.9%	-27.1
COc1ccc2nc(NC(=O)c3cc(=O)c4cc(C)cc(C)c4o3)sc2c1	4.7%	-11.4%	.	.	.
O=c1c2ccccc2nc(COc2ccccc2)n1/N=C/c1c[nH]c2ccccc12	?	16.4µM*	13.8%	15.8%	7.6
Cn1c(C(O)c2ccc3c(c2)OCO3)nc2ccccc21 (configuration not stated)	16.4µM*	?	-1.3%	-1.2%	12.9
CCOC(=O)N1CCC(N2CCN(S(=O)(=O)c3ccc([N+](=O)[O-])cc3)CC2)CC1	13µM*	?	-5.8%	2.2%	0.0
CCc1ccc(C(=O)NC(=S)Nc2ccc3c(c2)OCCO3)cc1	?	?	-4.0%	-24.9%	-5.1
Oc1ccccc1/C=N/Nc1cccc2cccnc12	?	?	-17.4%	0.0%	-5.5
COc1ccccc1CN(C)C(=O)c1ccc(COc2ccccc2)cc1	16.4µM*	?	-18.2%	-8.2%	-75.7*
Brc1ccc2c(c1)CNc1c(ncnc1N1CCOCC1)O2	15.8µM*	?	-23.7%	-14.0%	-12.4
Cc1noc2ncnc(N3CCN(c4ccccc4F)CC3)c12	20.6µM*	23.1µM*	.	.	.
Cc1cccn2c(=O)c3cc(C#N)c(=NC(=O)c4cccs4)n(CCCOC(C)C)c3nc12	?	18.4µM*	1.9%	0.1%	-15.5
O=C(Nc1cccc(F)c1)c1cccnc1NCCc1ccccc1	?	?	?	?	-60.1*
